The list is not random: actives were taken first. Their share in the collection is about 4.5%.
CSC inhib: blocks cancer stem cells; hit rate 1.1% among 300,000; inhibition, % at 7.5 µM; AID 2717; cancer stem cell-like cells viability, luminescence; in the data active = inhibition above about 75%; inconclusive = no clear call, values can overlap the other calls; tested in HMLE shEcad cells
Mdm2 MdmX PPI: inhibitors of human Mdm2/MdmX interaction. SaOS-2 split-luciferase Mdm2/MdmX complementation, luminescence. inhibition, % at 8 µM. AID 485346. hit rate 3% among 330,000. O15151+Q00987;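 active = inhibition of at least 50% at 8 µM in the primary screen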
Gli-Sufu antag: blocks Gli-Sufu signaling in a luciferase reporter; inhibition, % at 5 µM; hit rate 0.74% among 340,000; Sufu-KO-LIGHT fibroblasts, Gli luciferase reporter luminescence;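 active = inhibition above about 55%, limit read from the data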;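 note: 0% = DMSO-treated cells and 100% = wells with medium but no cells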
697 NFkB inh: inhibitors of the PMA/ionomycin-induced NF-kB reporter in 697 B cells; 697 B-cell NF-kB luciferase reporter, 16 h; inhibition, % at 4 µM; AID 435022; hit rate 0.33% among 330,000; in the data active = inhibition above about 35%
Jurkat NFkB inh: inhibitors of the PMA/ionomycin-induced NF-kB reporter in Jurkat cells; hit rate 0.53% among 330,000; AID 435003; inhibition, % at 4 µM; PMA/ionomycin-induced NF-kB luciferase reporter, luminescence; in the data active = inhibition above about 50%
aSyn UTR inh: 5' untranslated region of α-synuclein, MLPCN primary screen. hit rate 0.82% among 300,000. inhibition, % (tested at 7.5 µM). alpha-synuclein 5'UTR reporter, inhibitor activity. AID 1813; in the data active = inhibition above about 60%; inconclusive = no clear call, values can overlap the other calls;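 note: H4 neuroglioblastoma cells stably carrying SNCA 5'UTR luciferase fusion; 0% = DMSO wells and 100% = positive control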
Jurkat NFkB conf: inhibitors of the PMA/ionomycin-induced NF-kB reporter in Jurkat cells, retest. hit rate 27% among 2,700. Jurkat NF-kB luciferase, 16 h. inhibition, % at 4 µM. shares compounds with Jurkat NFkB inh;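 active = inhibition reaching about 45% at 4 µM in either replicate, limit read from the data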;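 note: plate controls were PMA/ionomycin stimulated DMSO wells for no effect and unstimulated DMSO wells for full effect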
697 NFkB conf: inhibitors of the PMA/ionomycin-induced NF-kB reporter in 697 B cells, retest; AID 449746; inhibition, % at 4 µM; shares compounds with 697 NFkB inh; hit rate 35% among 2,000; 697 B-cell NF-kB luciferase, 16 h; in the data active = inhibition mostly above about 28%, no sharp cut-off; inactive = mostly below about 22%
Mdm2-MdmX conf: confirmation of human Mdm2/MdmX interaction inhibitors; shares compounds with Mdm2 MdmX PPI; Mdm2-MdmX binding, luminescent assay; inhibition, % at 8 µM; hit rate 55% among 10,000; in the data active = inhibition above about 40%
Full FLuc ctr: full-length luciferase inhibition in Mdm2/MdmX counter-screen; inhibition, % at 8 µM; shares compounds with Mdm2 MdmX PPI; SaOS-2 full-length luciferase counterscreen, luminescence; hit rate 77% among 6,200;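 active = mean inhibition at 8 µM reaching about 37%, which flags the compound as non-specific, limit read from the data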;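 note: p53-null SaOS-2 cells with luciferase driven by a doxycycline-inducible promoter; compound on cells about two nights before reading with doxycycline added after day one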
Numbers without * were called inactive; ? = inconclusive; . = no result given.

SMILES	CSC inhib	Mdm2 MdmX PPI	Gli-Sufu antag	697 NFkB inh	Jurkat NFkB inh	aSyn UTR inh	Jurkat NFkB conf	Mdm2-MdmX conf	Full FLuc ctr	others
Cc1ccc(-c2nc(-c3ccccn3)no2)cc1	70	86*	75*	26	69*	99*	79*	86*	53*
CCOc1cc(S(=O)(=O)NCc2ccc(OC)cc2)c(OCC)cc1-n1cnnn1	.	51*	-7	-27	57*	24	12	45*	86*
COc1ccc(N(C)C2=NS(=O)(=O)c3ccccc32)cc1	35	52*	-5	-73	56*	-70	39	69*	55*
O=[N+]([O-])c1ccc(Cl)c(S(=O)(=O)NCCc2ccccn2)c1	11	1	8	11	-166	.	19	.	.
CCCOC(=O)c1c(-c2ccc(OC)cc2)oc2ccc(-c3ccc(OC)nc3)cc12	7	22	-4	-4	-7	-17	.	.	.
CC(C)Oc1ccccc1C1CC(=O)Nc2cc3c(cc21)OCO3 (stereo not drawn)	54	70*	54	7	76*	91*	53*	61*	84*
COc1ccc(NC2CCCN(C(=O)c3cccc(N4CCNC4=O)c3)C2)cc1 (stereo not drawn)	-10	7	-4	15	-7	1	.	.	.
COc1ccc(-c2ccc3oc(-c4ccc(OC)cc4)c(C#CCO)c3c2)cc1	10	88*	5	-39	73*	-23	57*	73*	21
O=C(Nc1ccc2ncccc2c1)c1cccc(Br)c1	-13	-151	-37	-88	-102	-375	.	.	.
CCOc1ccc(C)cc1S(=O)(=O)n1cnc2ccccc21	59	52*	1	-53	54*	-9	15	61*	45*
N#C/C(=C\c1ccc(OCc2ccc(C(=O)O)cc2)cc1)C(=O)N1CCOCC1	25	55*	-134	-25	66*	93*	60*	44*	21
Nc1nc(Nc2ccc(Cl)cc2)nc2ccccc12	-3	-129	-108	-440	-181	8	-100	.	.	697 NFkB conf=-367
O=S(=O)(NCc1ccccn1)c1cc(Cl)ccc1Cl	-9	16	8	-44	-32	8	.	.	.
CCNC(=O)c1c(O)c2c([nH]c1=O)CCCC2	-7	11	-3	7	-11	-19	.	.	.
Oc1ccccc1-c1cc(-c2ccc(F)cc2)n[nH]1	8	-88	29	-272	-164	-128	-100	.	.	697 NFkB conf=-236
COc1ncnc2c1sc1nc(-c3ccccc3)c3c(c12)CCCC3	10	33	11	13	-8	20	.	.	.
COC(=O)c1ccc(NC(=S)Nc2ccccn2)cc1	-10	-135	-8	-133	-164	-171	-69	.	.
c1ccc(-c2ccc(-c3nc(-c4ccccn4)no3)cc2)cc1	-10	97*	81*	39*	77*	147*	81*	89*	23	697 NFkB conf=36*
N#CCC(=O)N1CC2(CC(c3cccc(NC(=O)COc4ccc(Cl)cc4)c3)=NO2)C[C@@H]1C(N)=O (stereo partly drawn)	-6	-7	-20	-92	-23	10	.	.	.
COc1cccc(NC(=O)CN(C)CC(=O)Nc2ccc(C)c(S(=O)(=O)N3CCOCC3)c2)c1	.	.	2	.	.	.	.	.	.
CCOC(=O)c1ccc(Nc2nc(N)c3cc(OC)c(OC)cc3n2)cc1	15	85*	-3	30	74*	-104	90*	83*	49*
CCN1/C(=C/c2ccc3cccc(C)c3[n+]2CC)Sc2ccccc21	35	62*	88*	102*	92*	-134	77*	76*	26	697 NFkB conf=87*

High-throughput results: PubChem, several laboratories
